An excerpt weighted towards active compounds, which were near 3.3% of everything screened.
Sm TGR inh – qHTS Assay for the Inhibitors of Schistosoma Mansoni Peroxiredoxins; Potency, µM (titrated, usually from 114 µM), inactives show at the highest dose activity change, negative = inhibition, actives largely listed as inhibitors; Schistosoma mansoni thioredoxin glutathione reductase (TGR), Q962Y6; 3% of 360,000 active; purified TGR, DTNB reduction, TNB absorbance 405 nm; further: nearly all actives have a fitted effect of over 60% in size
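Kinetic colorimetric format: TGR-catalysed, NADPH-driven DTNB reduction monitored via TNB absorbance. Enzyme dispensed at 20 nM; compound exposure 15 min at room temperature before reaction start.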
AmpC inh detg – qHTS Inhibitors of AmpC Beta-Lactamase (assay with detergent) | P00811 | AmpC hydrolysis of nitrocefin, absorbance 480 nm, 0.01% Triton | Potency, µM (series often up to 114 µM), for inactives: at the top dose activity change, negative = inhibition, hits mostly inhibitors | 0.041% of 370,000 active | AID 485294, 2010;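 further: 0% = no-compound wells and -100% = no-enzyme wells; nearly all actives have a fitted effect of over 25% in size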
Target sequence (P00811 whole entry, looked up): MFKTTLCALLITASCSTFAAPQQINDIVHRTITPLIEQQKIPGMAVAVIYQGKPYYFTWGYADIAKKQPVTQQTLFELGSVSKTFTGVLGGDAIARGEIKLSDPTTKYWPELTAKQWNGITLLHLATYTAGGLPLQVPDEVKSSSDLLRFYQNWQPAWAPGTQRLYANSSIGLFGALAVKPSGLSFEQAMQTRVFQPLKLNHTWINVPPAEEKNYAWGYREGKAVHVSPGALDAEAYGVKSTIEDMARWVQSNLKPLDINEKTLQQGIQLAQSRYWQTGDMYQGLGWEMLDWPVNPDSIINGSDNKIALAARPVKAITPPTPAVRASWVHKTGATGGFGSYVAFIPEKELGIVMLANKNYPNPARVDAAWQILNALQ
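20 mM phosphate pH 7.0 + 0.01% (detergent screen) or 0.0001% Triton X-100; 5.3 nM AmpC reagent; cpd preinc 15 min RT; nitrocefin (800 uM stock) to start; A480 q20 s × 4 min; Activity was normalised to no-enzyme and no-compound control wells.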
AmpC inh no detg – qHTS Inhibitors of AmpC Beta-Lactamase (assay without detergent); P00811; AID 485341, 2010; 0.52% of 330,000 active; Potency, µM (doses to about 57.1 µM), inactives show top-dose activity change, negative = inhibition, usual class: inhibitors; AmpC nitrocefin hydrolysis, absorbance 480 nm, 0.0001% Triton;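 further: plate controls were no compound for no effect and no enzyme for full effect; nearly all actives have a fitted effect of over 20% in size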
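20 mM phosphate pH 7.0 + 0.01% (detergent screen) or 0.0001% Triton X-100; 5.3 nM AmpC reagent; cpd preinc 15 min RT; nitrocefin (800 uM stock) to start; A480 q20 s × 4 min; Activity was normalised to no-enzyme and no-compound control wells.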
* = called active by the depositor; ? = inconclusive; / = no result given; ! = not active in a repeat; [ ] = dose if it differs, or a comment. The call rests on the fitted dose curve; in most records, active means well fitted curve in the direction sought with a large enough effect; inconclusive means small, poorly fitted or top-dose-only effect, or another doubt; inactive means no such curve, though single readings can be large; an effect the other way counts as inactive or inconclusive. Unless noted, on the % scale 0 is the no-effect control and ±100 the full control effect; potency means the concentration at half of the fitted maximal effect.

SMILES	Sm TGR inh	AmpC inh detg	AmpC inh no detg
O=S(=O)(Cc1ccccc1)N1CCCc2ccccc21	-10%	-7%	-28%
O=C(Nc1cccc(S(=O)(=O)NC2=NCCCCC2)c1)c1cc(-c2ccc(Cl)cc2)nc2ccccc12	6%	-6%	?
CC1(C)Oc2ccc3ccc(=O)oc3c2C(N2CCCCC2)C1O (stereo unspecified)	35µM*	?	99%
COc1ccc(C(=O)Nc2ccccc2N2CCCC2)cc1S(=O)(=O)N1CCOCC1	-15%	0%	61%
CCC(=O)Nc1ccccc1-c1nc2ccccc2n(CC(=O)c2ccc(C)cc2)c1=O	-1%	14%	/
COc1ccc(OCC(=O)Nc2cc(-c3nc4ccccc4o3)ccc2Cl)cc1	3%	-1%	/
O=C(Nc1nccs1)C1CC(=O)N(Cc2ccco2)C1 (stereo unspecified)	10µM*	-8%	-22%
COc1ccc(NC(c2ccccc2)c2ccncc2)cc1 (stereo unspecified)	40µM*	1%	-10%
O=C(CCc1ccccc1)NCc1ccccc1	2%	6%	0%
O=C(c1ccc(Cl)c([N+](=O)[O-])c1)N1CCN(Cc2ccc3c(c2)OCO3)CC1	-3%	1%	96%
COc1cc(/C=N/NC(=O)c2cc(-c3cccn3C)n[nH]2)cc(OC)c1OC	?	?	-30%
O=C(NCc1ccco1)c1cnc2sccn2c1=O	?	?	-7%
Cc1c(Nc2cc(N3CCOCC3)c3nonc3c2[N+](=O)[O-])c(=O)n(-c2ccccc2)n1C	18µM*	-2%	-14%
CCn1c(SCC(=O)c2ccc3ccccc3c2)nnc1-c1ccco1	32µM*	3%	-13%
O=[N+]([O-])c1ccc(N=Cc2ccc(Br)c([N+](=O)[O-])c2)cc1	32µM*	?	-14%
O=C(Nc1ccc(F)cc1F)Nc1sccc1-c1nc2ccccc2s1	-2%	7%	7.9µM*
NS(=O)(=O)c1ccc(NCCCn2ccnc2)c([N+](=O)[O-])c1	0%	-4%	-13%
Cc1ncc(CO)c2c1Oc1nc(-c3ccccc3Cl)nc(SCc3ccccc3F)c1C2	2%	-6%	/
CCOC(=O)c1c(C)[nH]c(C)c1C(=O)COC(=O)c1cccnc1Cl	/	/	-15%
O=C(Nc1ccc(NC(=S)NC(=O)c2cccs2)cc1)c1ccccc1	14%	-5%	-36%
CCCOC(=O)c1ccc(NC(=O)c2c(Cl)ccc(Cl)c2OC)cc1	-3%	-7%	28µM*
COc1ccc(/C=C/C2=CCN(C)CC2)cc1	32µM*	3%	-11%
CC(=O)c1coc2c1cc(O)c1ccccc12	0%	?	-10%
O=C(NC1CCCCC1)C(=O)c1c(-c2ccccc2)[nH]c2ccccc12	-12%	-10%	13µM*
Cc1c(Cl)cn2c(=O)cc(CN3CCN(c4ccc(F)cc4)CC3)nc2c1Cl	50µM*	6%	-30%
SMILES	Sm TGR inh	AmpC inh detg	AmpC inh no detg
COC(=O)C1CN(C#N)N(c2ccc(Cl)cc2)C12c1ccccc1-c1ccccc12 (stereo unspecified)	5.6µM*	?	5%
c1ccc(C2Oc3ccccc3C3CC(c4cccs4)=NN32)cc1 (stereo unspecified)	?	7%	-23%
CCOC(=O)c1c(NC(=O)COC(=O)c2ccccc2NC)sc(C(=O)N(C)C)c1C	-5%	?	164%
CCOC(=O)N1CCN(c2ncc3c(n2)CC(c2ccc(OC)c(OC)c2)CC3=O)CC1 (stereo unspecified)	4.5µM*	-5%	/
CCOc1ccccc1NC(=O)C(=O)NCCc1sc2nc(-c3ccc(OC)cc3)nn2c1C	2%	5%	/
O=C(Nc1cccc(C(F)(F)F)c1)c1sc(Cl)nc1C(F)(F)F	-24%	-15%	-7%
Cc1ccc(NC(=S)Nc2cccnc2)c(S(=O)(=O)N2CCCCC2)c1	14µM*	-14%	14µM*
CCn1c(O)c(C2=c3ccccc3=NC2=O)c2cc(Br)ccc21	6%	8%	-26%
O=c1c2c3c(sc2nc(NCCO)n1Cc1ccco1)CCCCC3	1%	-13%	74%
COc1ccc(C2=CC(=O)OC3(CCCCC3)O2)cc1	-18%	-1%	-1%
C=CCOC(=O)C1=C(C)N=c2s/c(=C3\C(=O)N(CC(=O)O)c4ccccc43)c(=O)n2C1c1ccc(OC)cc1 (stereo unspecified)	18µM*	-4%	150%
CCOc1ccc(-c2nnc(SCC(=O)NCc3ccccc3)o2)cc1	-3%	22%	/
Cc1ccc2nc(/C(C#N)=C/c3ccc(O)c(O)c3)[nH]c2c1	-1%	15%	20µM*
CN(Cc1ccco1)S(=O)(=O)c1nnc(NC(=O)c2cccc(Cl)c2)s1	7.9µM*!	-8%	-48%
C=CCN1CCN(C(=O)c2cc3c(s2)CCC(CC)C3)CC1 (stereo unspecified)	0%	7%	111%
C=CCn1c(SCC(=O)c2c(N)n(CCC)c(=O)n(C)c2=O)nnc1-c1ccncc1	7%	-13%	0%
COCCOC(=O)/C(=C\c1cc(C(C)(C)C)c(O)c(C(C)(C)C)c1)C(C)=O	40µM*	6%	100%
CCCCCNC(=O)C1CCC(Cn2c(=O)c3sccc3n(CC(=O)N3CCCC3)c2=O)CC1 (stereo unspecified)	1%	14%	/
CN(Cc1ccccc1)C(=O)CSc1nnc(-c2ccco2)n1-c1ccccc1	32µM*	-7%	44%
COc1ccc(CN2CCNC(=O)C2CC(=O)NCCc2c[nH]c3ccccc23)c(OC)c1 (stereo unspecified)	/	?	116%
COc1ccc(S(=O)(=O)c2c(O)cc(C)c(NS(=O)(=O)c3ccccc3)c2C)cc1	-2%	6%	-25%
Cc1cc(OC(F)F)ccc1NC(=S)NC1CCCC1	7%	-8%	-18%
COc1cccc(/C=C/C(=O)NNC(=O)c2ccccc2)c1OC	/	/	-11%
O=C(CSc1nnnn1-c1ccccc1)Nc1ncc(Cc2ccccc2Cl)s1	15%	5%	-16%
O=C(C1=C[C@@H](C2CC2)C[C@@H](OCCCCO)O1)N1CCOCC1	56µM*	6%	4%
SMILES	Sm TGR inh	AmpC inh detg	AmpC inh no detg
CC(C)CCOc1ccc(C(=O)CCNC(C)C(=O)O)cc1 (stereo unspecified)	1µM*	0%	-4%
CCOC(=O)c1cc(-c2ccccc2)n(CCCC(=O)Nc2ccc(C)c(Cl)c2)c1C	1%	11%	/
Cc1ccc(/C=C2/C(=O)NC(=O)N(CCc3ccc(F)cc3)C2=O)s1	?	-4%	-1%[2.29 µM]
Cc1ccc(CN(C)C(=O)c2cccc(S(=O)(=O)N3CCN(Cc4ccccc4)CC3)c2)o1	?	-2%	182%
O=C(C1=NNC2C(=O)N(c3ccccc3)C(=O)C12)c1nc(Cl)ccc1Cl (stereo unspecified)	10%	-15%	-10%
NC(=S)NNc1ccc(Cl)c(Cl)c1	2µM*	4%	-16%
O=C(C1=NN(c2ccccc2)C2C(=O)N(c3ccccc3Cl)C(=O)C12)c1ccccc1 (stereo unspecified)	9%	15%	-18%
CC(=O)c1nn(-c2ccc(OC(F)(F)F)cc2)nc1Nc1ccc(Cl)cc1	-1%	0%	/
